Test results: the supplement of paper PMC6555819

Tests used:
Assay in all cases: PBM binding z-score (relative to random genomic background probes); higher = stronger binding; sequences stand for … in GC…GCGATTGACAGCGTAGAATGAAGG
[1] = test system: PPARg:RXRa DBDmut IVT, anti-RXR (DBD mutation: RXRa K156A/R161A, NR concentration 270 nM, RXRa partner concentration 90 nM)
How it was run: (§1)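 Ligand-free nuclear receptor dimers were bound for 1 h to custom Agilent 4×180K protein-binding microarrays. Detection used antibodies against each partner (one per run). Binding z-scores rest on regression-normalized fluorescence, with random background probes as the reference.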

[2] = test system: PPARg:RXRa IVT, anti-PPARg (NR concentration 270 nM, RXRa partner concentration 90 nM)
How it was run: as §1

[3] = test system: PPARg DBDmut IVT, anti-PPARg (DBD mutation: PPARg1 K132A/R137A, NR concentration 270 nM)
How it was run: as §1

[4] = test system: PPARg homodimer (NR concentration 180 nM)
How it was run: as §1

[5] = test system: PXR:RXRa (NR concentration 270 nM, RXRa partner concentration 90 nM)
How it was run: as §1

[6] = test system: PXR homodimer (NR concentration 270 nM)
How it was run: as §1

[7] = test system: RARa:RXR (NR concentration 270 nM, RXRa partner concentration 90 nM)
How it was run: as §1

[8] = test system: RARa homodimer (NR concentration 270 nM)
How it was run: as §1

[9] = test system: RARb:RXRa (NR concentration 270 nM, RXRa partner concentration 90 nM)
How it was run: as §1

Sequence	PBM binding z-score [1]	PBM binding z-score [2]	PBM binding z-score [3]	PBM binding z-score [4]	PBM binding z-score [5]	PBM binding z-score [6]	PBM binding z-score [7]	PBM binding z-score [8]	PBM binding z-score [9]
ATATGTAGGTTAGGGTAATTCAGAAAGTAGGGAA	6.57	6.48	2.48	2.03	0.958	1.34	1.34	1.87	1.33
CGAACTAGGTCACCAGGACGGTGAAGAGGTTGGA	7.98	8.73	2.21	2.07	1.18	-0.299	2.21	-0.518	4.26
ATACGTAGGTTAGGGTCATTCAGAAAGTAGGGAA	0.761	2.44	0.669	3.09	4.27	1.89	4.85	1.86	3.39
CGAACTAGGTCAACGGACAGTGAAAGGCGACGTA	8.1	8.37	-0.094	1.63	0.839	-0.0597	1.77	-0.351	3.89
ATATGAAGGTTAGGGTCATTCAGAAAGTAGGGAA	1.38	2.78	1.79	3.99	4.59	2.32	5.28	2.29	3.66
CGAACTAGGTCAAAGGACAGTAAAAGGCGACGTA	8.07	8.42	0.249	1.7	1.14	0.0773	2.09	0.769	4.06
AGATGTAGGTTAGGGTCATTCAGAAAGTAGGGAA	5.84	6.36	2.37	3.93	4.39	3.03	5.13	3.23	3.39
CGAACTATGTCACCAGGACAGTGAAGAGGTTGGA	4.52	3.71	0.886	0.475	-0.0276	-0.042	0.322	0.192	0.847
CGAACTAGGTAAAAGGACAGTGAAAGGCGACGTA	5.32	4.9	0.0504	0.371	-0.425	-0.442	-0.202	-0.518	1.09
CGTACTAGGTCACCAGGACAGTGAAGAGGTTGGA	7.9	8.08	4.96	3.11	1.53	0.369	2.86	0.557	4.19
ATATGTAGGTTAGGGACATTCAGAAAGTAGGGAA	6.18	5.89	1.59	0.688	0.115	0.777	0.618	1.69	1.04
CGAACTCGGTCAAAGGACAGTGAAAGGCGACGTA	2.71	3.18	-0.87	0.102	-0.0185	-0.567	0.43	-0.278	2.56
CGAACTAGGTCATCAGGACAGTGAAGAGGTTGGA	7.93	8.18	0.121	1.34	1.32	0.123	2.27	0.72	3.9
CGAACTAGGTCAAAGGACACTGAAAGGCGACGTA	8.08	8.34	1.03	3.64	1.6	-0.0402	2.85	0.514	3.86
ATATGTAGGTTAGGGTCATTCAGAAAGTAGGGAA	6.61	6.95	3.49	3.86	4.66	2.12	5.52	2.73	3.34
ATATGTAGGTTAGGGTCACTCAGAAAGTAGGGAA	6.7	6.76	1.93	3.25	3.88	1.5	4.51	1.73	3.8
ATATGTAGGTTACGGTCATTCAGAAAGTAGGGAA	7.69	8.18	1.83	2.04	0.971	0.516	1.47	0.836	2.89
ATATGTAGGTTAGGGCCATTCAGAAAGTAGGGAA	6.52	5.91	1.97	1.54	0.501	0.512	0.535	0.865	1.35
CGAGCTAGGTCAAAGGACAGTGAAAGGCGACGTA	3.53	3.85	-0.971	1.2	1.01	-0.591	2.39	-0.312	4.04
CGAACTAGGTCAAAGTACAGTGAAAGGCGACGTA	7.91	8.47	3.06	1.65	1.58	-0.31	2.5	-0.202	3.84
CCGAGTAGGTTACGAGGGGGCATTCAGTGCGAAT	4.8	4.49		2.04	5.02	6.02	3.43	0.391	2.2
CGAACTAGGTCAAAGGTCAGTGAAAGGCGACGTA	8.37	9.1	4.58	5.51		0.306		2.87	
CTAACTAGGTCAAAGGACAGTGAAAGGCGACGTA	8.56	8.84	1.86	1.28	1.19	-0.0818	2.41	0.599	4.07
CTTTGTAGGTTAAGGGGGTCATTCAGTTTGAAAG	7.24	7.18		3.76	5.9	12	5.32	2.04	3.67
